Data reported in PubChem BioAssay.
Active and inactive are the calls of the source. Unless noted, how the calls were made is not given here.

Tests used:
[1] = HepG2 liver cancer cell viability effects, profiling panel, resazurin fluorescence, 24 h, PK04 Diversity Set (AID 1172); details: higher = more signal
[2] = basal S. cerevisiae growth modulation, no modifier, primary screen, OD600, strain BY4716, 24 h, basal condition (AID 1173); details: OD600, 24 h, higher = more signal, called active from +8 up or from −8 down
[3] = MM1S myeloma cell viability, profiling panel, resazurin fluorescence, basal, 24 h, PK04 Diversity Set (AID 1174); details: higher = more signal, called active from +8 up or from −8 down;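 further: MM1S multiple myeloma cell line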
[4] = target: Dihydroorotate dehydrogenase (quinone), mitochondrial (Plasmodium falciparum (isolate 3D7)) (UniProt Q08210); assay: PfDHODH enzyme inhibitors, primary screen, biochemical, C-terminal His tag, absorbance 600 nm (AID 1175); details: DCIP absorbance 600 nm, higher = more signal, called active from +8 up or from −8 down;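 further: recombinant parasite enzyme with a five histidine tag at its C terminus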
[5] = P. aeruginosa biofilm formation inhibitors, primary screen, strain PAO1, LB-PBS medium, absorbance 600 nm (AID 1176); details: P. aeruginosa PAO1 growth/biofilm, A600, 12 h; higher = more signal
[6] = S. cerevisiae RM11-1a growth modifiers, primary screen, strain RM11-1a, OD600, basal, 24 h (AID 1177); details: OD600, 24 h, higher = more signal, called active from +8 up or from −8 down;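 further: cultures grown under basal conditions with no added stressor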
[7] = E. coli acrAB mutant growth effects, primary screen, E. coli filamentation inducers, strain DRC39, OD650, 24 h (AID 1178); details: higher = more signal, called active from +8 up or from −8 down;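 further: growth measured as culture turbidity by optical density at 650 nm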
[8] = E. coli acrAB mutant growth effects, primary screen, E. coli filamentation inducers, strain DRC39, OD650, 48 h (AID 1179);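 further: screen aims at cell division blockers that make cells filament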; details: E. coli DRC39 delta-acrAB growth, higher = more signal, called active from +8 up or from −8 down
[9] = RPMI8226 myeloma cell viability, profiling panel, resazurin fluorescence, basal, 24 h, PK04 Diversity Set (AID 1180); details: higher = more signal;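 further: RPMI8826 multiple myeloma cell line at 5000 cells per well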
[10] = target: E3 ubiquitin-protein ligase XIAP (Homo sapiens) (UniProt P98170); assay: XIAP binders, primary screen, biophysical, small-molecule microarray, fluorescence 635 nm (AID 1181); details: small-molecule microarray binding, higher = more signal;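 further: score merges 667 nm emission and signal to noise over triplicate slides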
[11] = tested on: XIP peptide (Xip251-270) binding; assay: small-molecule binders of XIP peptide, primary screen, biochemical, small-molecule microarray, fluorescence 635/667 nm, 0.1 µg/mL protein (AID 1182); details: fluorescent protein binding, 635 nm, higher = more signal, called active from +8 up or from −8 down
XIP peptide (Xip251-270) = assay: small-molecule binders of XIP peptide, primary screen, biochemical, small-molecule microarray, fluorescence 635/667 nm, 0.5 µg/mL protein (AID 1183); details: small-molecule microarray binding, fluorescence 635 nm; higher = more signal
[12] = Plasmodium falciparum growth inhibition, primary screen, strain 3D7, DAPI fluorescence, 100 nL (AID 1184);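 further: parasites grown inside human red blood cells in medium with human serum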; details: P. falciparum 3D7 growth, 3 d, higher = more signal
[13] = target: Homeobox protein Hox-A13 (Mus musculus) (UniProt Q62424); assay: inhibitors of HoxA13-DNA binding, primary screen, biochemical, fluorescence polarization, labeled oligonucleotide (AID 1185); details: 15 min, higher = more signal, called active from +8 up or from −8 down
[14] = inhibitors of hydroxyurea-induced Chk1 phosphorylation, primary screen, imaging, HeLa, phospho-Chk1 antibody, percent positive cells (AID 1186); details: hydroxyurea-induced phospho-Chk1 immunofluorescence imaging, higher = more signal
[15] = inhibitors of hydroxyurea-induced Chk1 phosphorylation, primary screen, imaging, HeLa, phospho-Chk1 nuclear intensity (AID 1187); details: hydroxyurea-induced phospho-Chk1 immunofluorescence imaging, higher = more signal

Sequence of Homeobox protein Hox-A13 (Mus musculus) (Q62424 whole entry, looked up): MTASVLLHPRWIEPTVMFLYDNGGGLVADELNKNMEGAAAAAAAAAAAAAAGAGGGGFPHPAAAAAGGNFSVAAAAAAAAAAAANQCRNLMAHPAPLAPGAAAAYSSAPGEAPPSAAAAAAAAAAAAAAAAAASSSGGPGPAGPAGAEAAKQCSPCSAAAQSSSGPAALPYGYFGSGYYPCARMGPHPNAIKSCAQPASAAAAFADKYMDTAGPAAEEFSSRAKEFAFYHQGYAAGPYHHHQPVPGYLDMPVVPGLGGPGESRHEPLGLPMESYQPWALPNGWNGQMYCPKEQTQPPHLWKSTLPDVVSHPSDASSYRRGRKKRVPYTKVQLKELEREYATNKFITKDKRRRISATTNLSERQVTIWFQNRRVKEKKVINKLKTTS
Sequence of E3 ubiquitin-protein ligase XIAP (Homo sapiens) (P98170 whole entry, looked up): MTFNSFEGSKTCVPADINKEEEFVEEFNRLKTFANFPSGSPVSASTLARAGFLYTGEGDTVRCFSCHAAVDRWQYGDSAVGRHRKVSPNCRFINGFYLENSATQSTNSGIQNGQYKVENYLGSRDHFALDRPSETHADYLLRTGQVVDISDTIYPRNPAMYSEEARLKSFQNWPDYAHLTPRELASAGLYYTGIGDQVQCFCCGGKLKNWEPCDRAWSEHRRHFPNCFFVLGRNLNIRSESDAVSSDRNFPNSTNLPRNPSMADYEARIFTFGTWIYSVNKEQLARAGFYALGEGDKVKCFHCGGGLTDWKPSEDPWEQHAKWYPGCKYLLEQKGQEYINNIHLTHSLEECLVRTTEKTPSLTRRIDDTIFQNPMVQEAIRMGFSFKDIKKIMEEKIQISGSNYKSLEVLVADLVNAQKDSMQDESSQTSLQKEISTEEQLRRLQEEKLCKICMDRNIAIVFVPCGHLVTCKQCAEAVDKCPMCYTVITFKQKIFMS
Sequence of Dihydroorotate dehydrogenase (quinone), mitochondrial (Plasmodium falciparum (isolate 3D7)) (Q08210 whole entry, looked up): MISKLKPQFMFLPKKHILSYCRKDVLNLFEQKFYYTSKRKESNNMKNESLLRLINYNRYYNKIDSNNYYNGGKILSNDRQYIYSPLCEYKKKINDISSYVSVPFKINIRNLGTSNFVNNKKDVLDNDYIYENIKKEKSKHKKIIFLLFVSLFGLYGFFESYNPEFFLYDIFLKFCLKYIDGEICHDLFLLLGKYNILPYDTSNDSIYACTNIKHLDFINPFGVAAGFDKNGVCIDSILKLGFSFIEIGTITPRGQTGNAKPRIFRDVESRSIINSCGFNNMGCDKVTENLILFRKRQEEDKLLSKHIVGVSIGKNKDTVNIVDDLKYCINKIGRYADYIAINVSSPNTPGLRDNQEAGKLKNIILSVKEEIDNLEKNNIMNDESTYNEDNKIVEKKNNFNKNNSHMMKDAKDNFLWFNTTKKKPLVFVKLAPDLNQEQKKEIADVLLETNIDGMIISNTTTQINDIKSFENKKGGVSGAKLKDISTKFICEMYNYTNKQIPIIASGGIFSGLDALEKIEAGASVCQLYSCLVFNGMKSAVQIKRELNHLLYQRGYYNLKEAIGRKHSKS

SMILES	z-score [1]	z-score [2]	z-score [3]	composite z-score [4]	z-score [5]	z-score [6]	z-score [7]	z-score [8]	z-score [9]	composite z-score [10]	composite z-score [11]	composite z-score (XIP peptide (Xip251-270))	z-score [12]	z-score [13]	z-score [14]	z-score [15]
O=C1OC[C@@H](c2ccccc2)n2cc(/C=C/c3ccccc3)cc21	-0.295	-2.5 (inactive)	0.539 (inactive)	-2.31 (inactive)	-0.353 (inactive)	0.561 (inactive)	-0.0891 (inactive)	-0.733 (inactive)	-0.302	-0.286	0.623 (inactive)	0.505	-0.0812	0.816 (inactive)	-0.481 (inactive)	-0.268 (inactive)
COc1cc(CO)cc(I)c1O[C@H]1C=C(C(=O)NCCO)C[C@@H](N(CCN2CCOCC2)C(=O)C2CCCO2)[C@@H]1O (stereo not given in full)	0.687	-0.371 (inactive)	-0.202 (inactive)	0.826 (inactive)	-0.365 (inactive)	0.772 (inactive)	2.09 (inactive)	1.21 (inactive)	0.716	-0.117	0.0188 (inactive)	0.0326	0.0945	-1.59 (inactive)	-0.866 (inactive)	-0.723 (inactive)
CCOC(=O)C[C@H]1[C@H](OC(=O)c2cc3ccccc3oc2=O)[C@@H](NC(=O)c2ccc(-c3ccccc3)cc2)c2cc(OCCCO)ccc2N1C(=O)Cc1ccc(OC)cc1	0.288	0.0392 (inactive)	-0.346 (inactive)	-0.487 (inactive)	0.285 (inactive)	-0.0775 (inactive)	-0.225 (inactive)	-0.618 (inactive)	-0.0232	-0.338	0.108 (inactive)	0.437	-0.638	-3.12 (inactive)	0.105 (inactive)	-0.0512 (inactive)
C=CCNC(=O)[C@H]1[C@@H]2C(=O)O[C@@H](c3ccccc3)[C@@H](c3ccccc3)N2[C@@H](c2ccc(OCCO)cc2)[C@]12C(=O)N(C(=O)OCCOC)c1ccc(C#CCNC(N)=O)cc12	0.263	1.88 (inactive)	0.31 (inactive)	-0.193 (inactive)	1.45 (inactive)	3.01 (inactive)	1.45 (inactive)	1.24 (inactive)	1.09	0.0313	0.797 (inactive)	0.579	0.0978	-1.67 (inactive)	-0.128 (inactive)	-0.209 (inactive)
C=C(C(=O)CC[C@H](OC(=O)c1ccccc1-c1ccccc1C(=O)O)c1ccc(OCCO)cc1)C(C)C	0.0716	-1.02 (inactive)	-0.22 (inactive)	-0.311 (inactive)	0.509 (inactive)	-0.711 (inactive)	-0.0716 (inactive)	-0.698 (inactive)	0	0.125	0.0052 (inactive)	0.569	-2.71	-6.36 (inactive)	-0.0593 (inactive)	-0.326 (inactive)
O=C1O[C@@H](c2ccccc2)[C@@H](c2ccccc2)N2[C@@H](c3ccccc3OCCO)[C@]3(C(=O)Nc4ccc(C#CC5(O)CCCCCC5)cc43)[C@@H](C(=O)N3CCCCCCC3)[C@H]12	-0.225	0.866 (inactive)	-0.169 (inactive)	-1.03 (inactive)	1.33 (inactive)	0.312 (inactive)	-0.36 (inactive)	-1.17 (inactive)	-0.186	1.97	5.76 (inactive)	0.878	-2.38	4.83 (inactive)	0.503 (inactive)	0.639 (inactive)
COC(=O)C(CC#Cc1ccc2c(c1)[C@]1(C(=O)N2)[C@H](C(=O)N2CCN(c3ncccn3)CC2)[C@H]2C(=O)O[C@H](c3ccccc3)[C@H](c3ccccc3)N2[C@@H]1c1ccc(O)cc1)C(=O)OC	-0.146	0.586 (inactive)	0.235 (inactive)	-15.3 (active)	1.67 (inactive)	1.25 (inactive)	0.167 (inactive)	0.26 (inactive)	-1.47	0.309	0.959 (inactive)	0.782	-2.28	-2.37 (inactive)	-0.413 (inactive)	-1.02 (inactive)
Cc1ccc(S[C@]2(C(=O)NCCN3CCOCC3)CC(=O)N(C(C)C)[C@@H]2c2ccc(CO)cc2I)cc1	0.124	-3.26 (inactive)	-2.29 (inactive)	-2.11 (inactive)	0.553 (inactive)	-2.93 (inactive)	1.16 (inactive)	1.65 (inactive)	-1.83	-0.0304	0.342 (inactive)	0.93	-0.191	-3.43 (inactive)	-0.395 (inactive)	-0.0483 (inactive)
O=C(O)C1=CC[C@H]2C(=O)N(c3ccccc3)C(=O)[C@@H]12	-0.0581	1.53 (inactive)	-0.849 (inactive)	0.609 (inactive)	0.477 (inactive)	1.6 (inactive)	-0.897 (inactive)	-0.453 (inactive)	-1.24	0.997	0.688 (inactive)	0.783	0.0472	-3.04 (inactive)	-0.416 (inactive)	-0.647 (inactive)
COC(=O)[C@@]1(Cc2ccc(F)cc2)[C@H]2c3cc(C(=O)N(C)C)n(Cc4ccc(C(F)(F)F)nc4)c3C[C@H]2CN1C(=O)c1ccccc1	-0.575	0.512 (inactive)	-1.04 (inactive)	0.0058 (inactive)	-0.359 (inactive)	0.337 (inactive)	-0.532 (inactive)	-0.171 (inactive)	-0.912	0.109	0.338 (inactive)	0.64	-1.68	-3.87 (inactive)	0.93 (inactive)	0.563 (inactive)
